{
  "source": "the supplement of paper PMC8728848",
  "binders": {"B1": {"name": "HopZSSI-T (Helicobacter pylori), B5Z6D0 (protein)", "chain": "MGSSHHHHHHSSGLVPRGSHMENLYFQGEDNGFFISAGYQIGEAAQMVKNTGELKKLSDTYENLSNLLTNFNNLNQAVTNASSPSEINAAIDNLKANTQGLTGEKTNSPAYQAVYLALNAAVGLWNVIAYNVQCGPGNSSQQSVTFEGQPGHNSSSINCNLTGYNNGVSGPLSIDNFKQLNQAYQVLQQALKQGVPVLNNTNQKIEVKVTTQTNGQSSKETTTTTTTNDAQTLLQEASKMIDVLTTNCPWVNHNPGQNGGAPWGLIRQECVSGFATEFSAVTSMIKNAQEIVTQAQSLNANQNNQNAPQDFNPYTSADRAFAQNMLNHAQAQAKILELADQMKKDLNTIPSQFITNYLAACRIDGTTPSQGVTNNTWGAGCAYVEETITALNNSLAHFGTQAEQIKQSELLARTILDFRGSLSTLNSTYNSITTTASNTPNSPFLKNLISQSTNPNNPGGLQAVYQVNQSAYSQLLSATQELGHNPFRRIGLISSQT"}},
  "assay_in_all_cases": "glycan array binding signal (z-score within array); higher = stronger binding",
  "details_in_all_cases": "glycan notation: IUPAC condensed, linker removed",
  "key": {"[1]": {"target": "Fuc(a1-2)Gal(b1-4)[Fuc(a1-3)]GlcNAc", "in_short": "(§1)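 Glycan array data came from 3228 arrays in the Consortium for Functional Glycomics database, and only arrays with an available protein sequence were kept. Glycan names were put into IUPAC-condensed notation, and columns mapping to the same glycan were averaged. The binding signal is a within-array Z-score, averaged across arrays of one protein sequence run at different concentrations or buffers and across linkers. A negative Z-score can be read as non-binding.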"}, "[2]": {"target": "Fuc(a1-2)[Gal(a1-3)]Gal(b1-3)GlcNAc(b1-2)Man(a1-3)[Fuc(a1-2)[Gal(a1-3)]Gal(b1-3)GlcNAc(b1-2)Man(a1-6)]Man(b1-4)GlcNAc(b1-4)GlcNAc", "in_short": "as §1"}, "[3]": {"target": "Fuc(a1-2)[Gal(a1-3)]Gal(b1-4)[Fuc(a1-3)]GlcNAc", "in_short": "as §1"}, "[4]": {"target": "Fuc(a1-2)[GalNAc(a1-3)]Gal", "in_short": "as §1"}, "[5]": {"target": "Fuc(a1-2)[GalNAc(a1-3)]Gal(b1-4)[Fuc(a1-3)]GlcNAc", "in_short": "as §1"}, "[6]": {"target": "Fuc(a1-3)[Gal(b1-4)]GlcNAc(b1-2)Man(a1-3)[Fuc(a1-3)[Gal(b1-4)]GlcNAc(b1-2)Man(a1-6)]Man(b1-4)GlcNAc(b1-4)GlcNAc", "in_short": "as §1"}, "[7]": {"target": "Fuc(a1-3)[Gal(b1-4)]GlcNAc(b1-2)Man(a1-3)[Fuc(a1-3)[Gal(b1-4)]GlcNAc(b1-2)Man(a1-6)]Man(b1-4)GlcNAc(b1-4)[Fuc(a1-6)]GlcNAc", "in_short": "as §1"}, "[8]": {"target": "Fuc(a1-3)[Gal(b1-4)]GlcNAc(b1-4)Gal(b1-4)[Fuc(a1-3)]GlcNAc", "in_short": "as §1"}, "[9]": {"target": "Gal(a1-3)Gal(b1-4)GlcNAc(b1-2)Man", "in_short": "as §1"}, "[10]": {"target": "Gal(a1-3)Gal(b1-4)GlcNAc(b1-3)GalNAc", "in_short": "as §1"}, "Gal(b1-3)Gal(b1-4)GlcNAc": {"target": "Gal(b1-3)Gal(b1-4)GlcNAc", "in_short": "as §1"}, "[11]": {"target": "Gal(b1-3)GlcNAc(b1-2)[Gal(b1-3)GlcNAc(b1-6)]Man(a1-6)[Gal(b1-3)GlcNAc(b1-2)Man(a1-3)]Man(b1-4)GlcNAc(b1-4)GlcNAc", "in_short": "as §1"}, "[12]": {"target": "Gal(b1-4)GlcNAc(b1-2)Man(a1-3)[Gal(b1-4)GlcNAc(b1-2)Man(a1-6)][GlcNAc(b1-4)]Man(b1-4)GlcNAc(b1-4)[Fuc(a1-6)]GlcNAc", "in_short": "as §1"}, "[13]": {"target": "Gal(b1-4)GlcNAc(b1-3)Gal(b1-4)GlcNAc(b1-3)Gal(b1-4)GlcNAc(b1-3)Gal(b1-4)GlcNAc(b1-2)Man(a1-3)[Gal(b1-4)GlcNAc(b1-3)Gal(b1-4)GlcNAc(b1-3)Gal(b1-4)GlcNAc(b1-3)Gal(b1-4)GlcNAc(b1-2)Man(a1-6)]Man(b1-4)GlcNAc(b1-4)[Fuc(a1-6)]GlcNAc", "in_short": "as §1"}, "[14]": {"target": "Gal(b1-4)GlcNAc(b1-3)Gal(b1-4)GlcNAc(b1-3)Gal(b1-4)GlcNAc(b1-3)Gal(b1-4)GlcNAc(b1-2)[Gal(b1-4)GlcNAc(b1-3)Gal(b1-4)GlcNAc(b1-3)Gal(b1-4)GlcNAc(b1-3)Gal(b1-4)GlcNAc(b1-6)]Man(a1-6)[Gal(b1-4)GlcNAc(b1-3)Gal(b1-4)GlcNAc(b1-3)Gal(b1-4)GlcNAc(b1-3)Gal(b1-4)GlcNAc(b1-2)Man(a1-3)]Man(b1-4)GlcNAc(b1-4)[Fuc(a1-6)]GlcNAc", "in_short": "as §1"}, "[15]": {"target": "Gal(b1-4)GlcNAc(b1-3)Gal(b1-4)GlcNAc(b1-3)Gal(b1-4)GlcNAc(b1-3)Gal(b1-4)GlcNAc(b1-3)Gal(b1-4)GlcNAc(b1-2)Man(a1-3)[Gal(b1-4)GlcNAc(b1-3)Gal(b1-4)GlcNAc(b1-3)Gal(b1-4)GlcNAc(b1-3)Gal(b1-4)GlcNAc(b1-3)Gal(b1-4)GlcNAc(b1-2)Man(a1-6)]Man(b1-4)GlcNAc(b1-4)GlcNAc", "in_short": "as §1"}, "[16]": {"target": "Gal(b1-4)GlcNAc(b1-3)Gal(b1-4)GlcNAc(b1-3)Gal(b1-4)GlcNAc(b1-3)Gal(b1-4)GlcNAc(b1-3)Gal(b1-4)GlcNAc(b1-2)Man(a1-3)[Gal(b1-4)GlcNAc(b1-3)Gal(b1-4)GlcNAc(b1-3)Gal(b1-4)GlcNAc(b1-3)Gal(b1-4)GlcNAc(b1-3)Gal(b1-4)GlcNAc(b1-2)Man(a1-6)]Man(b1-4)GlcNAc(b1-4)[Fuc(a1-6)]GlcNAc", "in_short": "as §1"}, "[17]": {"target": "Gal(b1-4)GlcNAc(b1-6)GalNAc", "in_short": "as §1"}, "Gal4S6S(b1-4)GlcNAc": {"target": "Gal4S6S(b1-4)GlcNAc", "in_short": "as §1"}, "GalNAc(b1-4)GlcNAc": {"target": "GalNAc(b1-4)GlcNAc", "in_short": "as §1"}, "[18]": {"target": "GalNAc(b1-4)GlcNAc(b1-3)GalNAc(b1-4)GlcNAc", "in_short": "as §1"}, "GalNAc4S6S(b1-4)GlcNAc": {"target": "GalNAc4S6S(b1-4)GlcNAc", "in_short": "as §1"}, "GalNAc6S(b1-4)GlcNAc": {"target": "GalNAc6S(b1-4)GlcNAc", "in_short": "as §1"}, "[19]": {"target": "Glc(a1-4)Glc(a1-4)Glc(a1-4)Glc", "in_short": "as §1"}, "[20]": {"target": "GlcNAc(a1-4)Gal(b1-4)GlcNAc", "in_short": "as §1"}, "[21]": {"target": "GlcNAc(b1-2)Man(a1-3)[GlcNAc(b1-2)Man(a1-6)]Man(b1-4)GlcNAc(b1-4)[Fuc(a1-6)]GlcNAc", "in_short": "as §1"}},
  "note": "Only a selection was taken, and the strongest signals are over-represented in it overall.",
  "data": [
    {"binder": "B1", "values": [
      {"measurement": "glycan array binding signal (z-score)", "setting": "[1]", "value": -0.221},
      {"measurement": "glycan array binding signal (z-score)", "setting": "[2]", "value": -0.111},
      {"measurement": "glycan array binding signal (z-score)", "setting": "[3]", "value": 0.174},
      {"measurement": "glycan array binding signal (z-score)", "setting": "[4]", "value": -0.229},
      {"measurement": "glycan array binding signal (z-score)", "setting": "[5]", "value": -0.057},
      {"measurement": "glycan array binding signal (z-score)", "setting": "[6]", "value": -0.248},
      {"measurement": "glycan array binding signal (z-score)", "setting": "[7]", "value": -0.378},
      {"measurement": "glycan array binding signal (z-score)", "setting": "[8]", "value": -0.536},
      {"measurement": "glycan array binding signal (z-score)", "setting": "[9]", "value": -0.247},
      {"measurement": "glycan array binding signal (z-score)", "setting": "[10]", "value": -0.615},
      {"measurement": "glycan array binding signal (z-score)", "setting": "Gal(b1-3)Gal(b1-4)GlcNAc", "value": -0.409},
      {"measurement": "glycan array binding signal (z-score)", "setting": "[11]", "value": 0.014},
      {"measurement": "glycan array binding signal (z-score)", "setting": "[12]", "value": -0.305},
      {"measurement": "glycan array binding signal (z-score)", "setting": "[13]", "value": 1.74},
      {"measurement": "glycan array binding signal (z-score)", "setting": "[14]", "value": 0.699},
      {"measurement": "glycan array binding signal (z-score)", "setting": "[15]", "value": 2.12},
      {"measurement": "glycan array binding signal (z-score)", "setting": "[16]", "value": 1.86},
      {"measurement": "glycan array binding signal (z-score)", "setting": "[17]", "value": 1.25},
      {"measurement": "glycan array binding signal (z-score)", "setting": "Gal4S6S(b1-4)GlcNAc", "value": -0.807},
      {"measurement": "glycan array binding signal (z-score)", "setting": "GalNAc(b1-4)GlcNAc", "value": 2.32},
      {"measurement": "glycan array binding signal (z-score)", "setting": "[18]", "value": 0.498},
      {"measurement": "glycan array binding signal (z-score)", "setting": "GalNAc4S6S(b1-4)GlcNAc", "value": 3.87},
      {"measurement": "glycan array binding signal (z-score)", "setting": "GalNAc6S(b1-4)GlcNAc", "value": 9.12},
      {"measurement": "glycan array binding signal (z-score)", "setting": "[19]", "value": -0.263},
      {"measurement": "glycan array binding signal (z-score)", "setting": "[20]", "value": 0.109},
      {"measurement": "glycan array binding signal (z-score)", "setting": "[21]", "value": 0.081}
    ]}
  ]
}
